# PvdQ acylase – P. aeruginosa PvdQ acylase inhibitors, primary screen, biochemical, fluorescence, plate reader and imaging, single point | inhibition, % at 10 µM | 0.063% of 340,000 active | purified PvdQ acylase | AID 488965, 2010; in the data active = inhibition above about 30%, passing the limit was not always enough;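 note: 0% = vehicle neutral wells and 100% = reference inhibitor wells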
# CFTR F508del cor – F508del CFTR correction, initial screen, CFBE line, single point; activity (quench increase), % at 7.58 µM; 0.36% of 350,000 active; CFBE cells, YFP halide quenching; stimulated with forskolin plus potentiator P3; % fluorescence drop versus neutral controls; AID 720511, 2013;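 active = mean added fluorescence quench of at least 8% versus neutral control, with both replicates also reaching 8%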;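 note: cells transiently co-express mutant CFTR-F508del with the halide-sensitive YFP; corrector assay measuring rescue of mutant channel to the surface after 24 h compound exposure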
# ARNT TACC3 PPI – disruptors of ARNT/TACC3 protein interaction, primary screen, biochemical, AlphaScreen, single concentration; AlphaScreen His-ARNT PAS-B/GST-TACC3 binding, luminescence; TACC3 fragment carries E629A point mutation; inhibition, % at 9.99 µM; 0.66% of 390,000 active; AID 623870, 2012;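 active = mean inhibition of replicates at least 50% and at least half of replicates each reaching 50%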;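 note: 0% = complete ARNT plus TACC3 wells and 100% = ARNT alone without TACC3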
# rRNA inh HTS – reduced GFP signal of wild-type E. coli, primary screen, bacterial rRNA inhibitor project, GFP/RFP fluorescence, OD600, single point. E. coli WT GFP vs humanized-ribosome RFP mutants, 24 h; hits give low values; DMSO median 0, no signal -100. GFP signal change (wild-type ribosome), % (concentration not given with the values). 1.6% of 350,000 active. AID 720706, 2013;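 active = significant combined selectivity score with lowered wild-type GFP, culture density cut under 30%, mutant RFP and density less affected; inactive = any of these conditions unmet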
# ERAP1 inh – human ERAP1 aminopeptidase inhibitors, primary screen, biochemical, single point, plate reader. Endoplasmic reticulum aminopeptidase 1 (Homo sapiens), Q9NZ08. recombinant ERAP1, Leu-AMC fluorescence, 60 min. inhibition, % at 10.7 µM. 0.15% of 340,000 active;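 active = mean replicate inhibition of at least 30%, or all replicates individually reaching that 30% level; inactive = mean below 30% and not every replicate reaching it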;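 note: 0% = neutral control wells and 100% = L-leucinethiol positive control wells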
# Target sequence (Q9NZ08 whole entry, looked up): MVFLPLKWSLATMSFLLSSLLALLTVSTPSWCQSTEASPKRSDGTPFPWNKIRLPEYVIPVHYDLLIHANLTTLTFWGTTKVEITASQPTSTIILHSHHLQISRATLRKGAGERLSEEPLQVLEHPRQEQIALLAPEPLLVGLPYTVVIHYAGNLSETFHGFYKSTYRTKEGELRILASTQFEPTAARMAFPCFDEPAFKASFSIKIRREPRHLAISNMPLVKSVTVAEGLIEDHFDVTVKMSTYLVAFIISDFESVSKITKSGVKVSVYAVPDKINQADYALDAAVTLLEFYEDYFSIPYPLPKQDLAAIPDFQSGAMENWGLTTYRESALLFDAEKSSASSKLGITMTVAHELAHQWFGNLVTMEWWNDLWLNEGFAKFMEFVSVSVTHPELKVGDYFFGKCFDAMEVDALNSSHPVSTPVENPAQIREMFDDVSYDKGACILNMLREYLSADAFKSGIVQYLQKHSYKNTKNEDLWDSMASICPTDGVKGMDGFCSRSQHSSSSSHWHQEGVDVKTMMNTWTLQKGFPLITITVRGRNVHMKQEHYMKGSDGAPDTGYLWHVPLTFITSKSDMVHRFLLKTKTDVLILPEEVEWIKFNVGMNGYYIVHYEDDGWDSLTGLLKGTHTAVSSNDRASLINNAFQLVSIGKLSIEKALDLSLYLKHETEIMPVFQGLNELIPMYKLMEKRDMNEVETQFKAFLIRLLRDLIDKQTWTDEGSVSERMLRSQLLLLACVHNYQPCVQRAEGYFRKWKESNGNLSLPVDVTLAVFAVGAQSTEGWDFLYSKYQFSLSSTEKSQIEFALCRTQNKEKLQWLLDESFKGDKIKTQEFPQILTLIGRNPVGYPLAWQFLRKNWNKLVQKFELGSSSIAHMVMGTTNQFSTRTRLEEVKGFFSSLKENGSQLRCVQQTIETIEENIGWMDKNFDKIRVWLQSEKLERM
# The depositor's hits bear a star; x = no result shown. The list is not random: actives were taken first. Their share in the collection is about 2.1%.
SMILES,PvdQ acylase,CFTR F508del cor,ARNT TACC3 PPI,rRNA inh HTS,ERAP1 inh
O=C(O)c1cc(Nc2cc(Cl)c3nonc3c2[N+](=O)[O-])ccc1O,-0.3,0.6,19.2,-11.4,35.8*
CCc1nc(Nc2ccccc2)c2nnn(Cc3ccccc3)c2n1,-1.8,2.5,-3.5,-30.3*,1.0
COCCCNC(=S)NNC(=O)c1ccc(C(C)(C)C)cc1,-1.2,1.5,-0.4,6.2,x
Cc1noc(C)c1NC(=O)N(C)C[C@H]1OCCCC[C@H](C)Oc2ccc(NS(=O)(=O)c3ccc(Cl)cc3)cc2C(=O)N([C@H](C)CO)C[C@@H]1C,x,-2.0,-4.6,-0.5,-5.2
O=C1NC[C@H](CCCCN2C[C@H](Cc3ccccc3)N(CCc3ccc(O)cc3)C(=O)C2=O)N(CCc2ccccc2)C1=O,x,0.8,x,-18.5*,-6.1
CCN(CC)CCCNc1ccc2ncn3c4ccc(O)cc4c(=O)c1c23,-3.4,19.9*,74.0*,22.0,32.9*
CC(C)c1nnc(NC(=O)CSc2nc3ccccc3[nH]2)s1,-16.5,-3.6,-3.2,-28.2*,-5.6
COc1ccc(C(=O)O)cc1S(=O)(=O)Nc1cc(C(F)(F)F)ccc1N1CCCCC1,x,-1.4,x,-25.0*,-203.4
Oc1ccc2ccccc2c1CNc1ccccc1,-4.6,2.4,11.8,-13.4*,-3.4
NC(=S)N/N=C/c1ccccc1O,-5.5,4.2,72.6*,-1.2,5.6
Cn1c(N)c(C(C[N+](=O)[O-])c2ccccc2Cl)c(=O)n(C)c1=O (stereo not given),-10.9,-1.3,-5.3,x,-0.6
Nc1nc(-c2ccccc2)c(N=Nc2ccc(Cl)cc2)s1,8.1,x,0.7,-41.7*,-1.1
Cc1ccc(C)c(S(=O)(=O)Nc2ccccc2C(=O)Nc2ccc(S(=O)(=O)Nc3ncccn3)cc2)c1,-13.9,x,-25.1,-31.2*,-5.6
CC(C)C[C@H]1CNC(=O)C(=O)N1C[C@@H]1CCCN1C[C@H](Cc1ccc(O)cc1)N1C[C@H](Cc2ccccc2)N(CC2CCCCC2)C(=O)C1=O,x,2.7,x,-29.2*,-3.5
COc1cc2c(cc1NC(=O)C(C)Sc1nc3ccccc3n1C)oc1ccccc12 (stereo not given),2.2,x,-5.9,x,x
O=C(Nc1ccccc1F)N1CC(=O)N2[C@@H](CO)[C@H](c3ccc(C#CC4CC4)cc3)[C@@H]2C1,x,4.1,x,1.3,-1.2
CC(C)NC[C@H]1[C@@H](c2ccc(C3=CCCCC3)cc2)[C@@H](CO)N1C(=O)NC(C)C,x,5.5,12.3,6.7,0.8
CCN(c1cccc(C)c1)S(=O)(=O)c1ccc(-c2cc(C)no2)s1,-13.4,9.2*,-13.8,-3.2,-5.1
Cc1cc(NC2=CC(=O)C(=O)c3ccccc32)no1,6.7,-0.3,36.6*,-36.1,2.5
Cc1cc(C)c2nc(N(CCCN(C)C)C(=O)c3ccc4c(c3)OCCO4)sc2c1,7.2,-0.7,16.8,-27.6*,0.6
COc1cc(C(=O)Nc2ccc3ccccc3c2)cc(OC)c1OC,x,3.6,x,-25.2*,x
CCOc1ccc(NS(=O)(=O)c2ccc(C(=O)N3CCCCC3)cc2)cc1,-9.8,2.3,-1.1,-5.8,0.1
COC(=O)C1=CN(c2ccc(OC)cc2OC)C(N)=C(C#N)C1c1ccccc1F (stereo not given),x,9.8*,x,2.3,x
Cc1cc(NC(=O)c2ccc([N+](=O)[O-])cc2)no1,-13.9,0.5,-2.1,11.6,0.2
COc1ccc(-c2cnc3c(c2)C(=O)N([C@@H](C)CO)C[C@H](C)[C@H](CN(C)S(=O)(=O)c2ccc(OC)cc2)O3)cc1,x,-3.7,x,0.3,x
SMILES,PvdQ acylase,CFTR F508del cor,ARNT TACC3 PPI,rRNA inh HTS,ERAP1 inh
COc1ccc(C2=NS(=O)(=O)N(C)C(C(=O)N(C)Cc3ccccc3)=C2)cc1OC,-2.6,1.4,3.5,-19.9*,-2.4
CO[C@H]1CN(C)C(=O)c2ccc(NS(=O)(=O)c3ccc(C)cc3)cc2OC[C@@H](C)NC[C@@H]1C,x,5.7,-1.3,1.5,-3.2
Cc1cccc(N(C)S(=O)(=O)c2ccc(-c3cc(C)no3)s2)c1,-7.4,11.9*,-27.6,-31.3,2.7
COc1ccc(-c2cc(C(=O)N(C)Cc3cccc(OC)c3OC)c3ccccc3n2)cc1OC,-9.2,3.0,-3.7,-28.0*,-13.3
O=C(N/N=C/c1c[nH]c2ccccc12)C1CC1c1ccccc1 (stereo not given),-7.5,2.7,10.2,-27.9*,1.2
CCCCc1c(-c2ccccc2OC)ncn1Cc1ccccc1Cl,x,-5.1,x,-51.7,0.2
C[C@@H]1CN([C@@H](C)CO)C(=O)c2cc(NC(=O)NC3CCCCC3)ccc2O[C@@H]1CN(C)Cc1ccccc1,x,1.1,-6.7,1.3,-2.2
COc1ccc(C(=O)NCCN(C)C)c2nc3ccccc3cc12,-20.3,14.7*,1.6,-32.0,4.6
C[C@H](O)C#Cc1ccc2c(c1)O[C@H](CN(C)CC1CC1)[C@@H](C)CN([C@@H](C)CO)S2(=O)=O,x,-1.0,x,4.0,x
Nc1[nH]c(C(=O)c2ccccc2)c(-c2ccccc2Br)c1C(=O)c1ccccc1,x,-2.0,x,-41.1*,-1.5
Cc1ccc(-c2cnc3c(c2)C(=O)N([C@@H](C)CO)C[C@@H](C)[C@@H](CN(C)C(=O)c2ccc(F)cc2)O3)cc1,x,-2.5,-6.0,-0.8,0.9
CN=c1scc(-c2cccs2)n1/N=C/c1ccc(O)c(O)c1O,-10.9,1.1,60.3*,-13.2,-2.8
CSCc1cc(N(C)c2ccccc2)nc(-c2ccccn2)n1,-14.3,3.3,60.8*,-56.5,4.6
O=S(c1ccccc1O)S(=O)c1ccccc1O (stereo not given),-9.9,0.6,8.8,x,99.4*
C[C@@H]1CCCCO[C@H](CN(C)C(=O)NC2CCCCC2)[C@H](C)CN([C@H](C)CO)C(=O)c2cc(NS(=O)(=O)c3ccccc3)ccc2O1,x,-0.7,-14.0,-3.6,2.3
CC(C)NC(=O)Nc1ccc2c(c1)C(=O)N([C@@H](C)CO)C[C@@H](C)[C@@H](CN(C)S(=O)(=O)c1ccc(Cl)cc1)OCCCC[C@H](C)O2,x,1.6,-1.4,-1.9,0.6
C=C(Cl)COc1ccc2c(CC)cc(=O)oc2c1,-2.9,-2.0,-10.2,-24.1*,-2.0
CCCc1[nH]n(-c2nc3ccccc3s2)c(=O)c1C=NCCCN(CC)CC,-11.9,-0.8,-1.3,-21.6*,1.9
CCS(=O)(=O)N[C@H]1C=C[C@@H](CC(=O)NCc2ccc(F)cc2)O[C@H]1CO,x,3.0,-0.6,x,2.0

# From PubChem
